Results taken from the supplement of paper PMC12067093, “Discovery and optimisation of a covalent ligand for TRIM25 and its application to targeted protein ubiquitination” (Chemical Science, 2025).
Targets with the largest changes are over-represented here; the source holds about 21,000 in all.

Compound: Cc1cc(ccc1-c1ccccc1)C(=O)N1CCCN(CC1)C(=O)CCl [compound 10]
Assay: probe-labelled cysteine peptide fold change vs DMSO (competition) (log2 fold change); higher = less target engagement (more negative = stronger competition)
Conditions: THP-1, incubation time: 4 h
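Further: competitive profiling in live THP-1 cells: cysteine peptides tagged with an iodoacetamide desthiobiotin (IA-DTB) probe, intensity after compound treatment relative to DMSO-treated cells.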

Target	probe-labelled cysteine peptide fold change (10 µM)	probe-labelled cysteine peptide fold change (50 µM)
MORC3_Q14149_15_LSALCPK (UniProt Q14149)	-0.27	-1.37
MRC2_Q9UBG0_1234_TTSCDTK (UniProt Q9UBG0)	-0.27	-0.499
MITD1_Q8WV92_226_FSLGYCDFDLRPCHETTVDIFHK (UniProt Q8WV92)	0.0984	0.0591
LUC7L3_O95232_58_SDLGPCEK (UniProt O95232)	-0.112	-0.363
MRPL35_Q9NZE8_150_EFVFCNK (UniProt Q9NZE8)	-0.362	-0.257
LIMS3_P0CW19-2_136_YCEHDFQMLFAPCCHQCGEFIIGR<|>LIMS1_P48059_74_YCEHDFQMLFAPCCHQCGEFIIGR (UniProt P48059+P0CW19)	0.212	0.138
MDN1_Q9NU22_3985_KFEAVLSEPCR (UniProt Q9NU22)	-0.313	-0.0822
LRRC8A_Q8IWT6_768+776_GNRLECLPVELGECPLLK (UniProt Q8IWT6)	-0.106	-0.0226
MORC3_Q14149_671_NDAVILPSCVEAEAK (UniProt Q14149)	-0.296	-0.0456
LRCH4_O75427_283_GSALGDLAPSRPPSFSPCPAEDLFPGHR (UniProt O75427)	-1.16	-1.33
LPIN3_Q9BQK8_443_SLRDPNPEHEPEPTLDTVDTIALSLCGGLADSR (UniProt Q9BQK8)	-0.112	0.0613
MMS19_Q96T76_750_ELLELSCCHSCPFSSTAAAK (UniProt Q96T76)	-0.103	-1.11
LYSMD2_Q8IV50_106_LFTNDCIFLK (UniProt Q8IV50)	-0.192	-1.77
MRPL44_Q9H9J2_96_TAFVNSCYIK (UniProt Q9H9J2)	-0.0364	-0.21
MED1_Q15648_135_VAHHGENPVSCPELVQQLR (UniProt Q15648)	-0.0375	-0.395
MRPL42_Q9Y6G3_45_STYSPLPDDYNCNVELALTSDGR (UniProt Q9Y6G3)	0.0794	-0.1
MTMR6_Q9Y217_214_CLEDEHLLQAISK (UniProt Q9Y217)	-0.103	-0.217
MDN1_Q9NU22_3308_MDRLDNLTCHLLK (UniProt Q9NU22)	-0.00667	-0.264
MYCBP2_O75592_3263_QAHPGCGR (UniProt O75592)	0.0855	0.00399
MYBL2_P10244_147_SCWTEEEDRIICEAHK (UniProt P10244)	0.166	-0.335
MATR3_P43243_230_CRDDSFFGETSHNYHK (UniProt P43243)	0.00308	-0.311

Target	probe-labelled cysteine peptide fold change (10 µM)	probe-labelled cysteine peptide fold change (50 µM)
MTHFD1L_Q6UB35_906_YTQQGFGNLPICMAK (UniProt Q6UB35)	-0.063	-0.0614
LRRK2_Q5S007_1187_FSCIPEAILNLPHLR (UniProt Q5S007)	-0.0375	-0.109
MYH9_P35579_988_KLEEEQIILEDQNCK (UniProt P35579)	-0.0561	-0.0225
MCM5_P33992_221_CVDFQTLK (UniProt P33992)	0.05	-0.397
MKS1_Q9NXB0_226_KYEHVLCTLK (UniProt Q9NXB0)	-0.112	0.305
MDN1_Q9NU22_3195_ELLCQLLTSLHHFVGEGESK (UniProt Q9NU22)	-0.696	-1.2
MAK16_Q9BXY0_39_NEYSLTGLCNR (UniProt Q9BXY0)	0.173	-0.348
MCM2_P49736_661_FDILCVVR (UniProt P49736)	0.242	0.398
LSM2_Q9Y333_26_NDLSICGTLHSVDQYLNIK (UniProt Q9Y333)	0.109	0.253
MSI1_O43347_167_VCEIHFHEINNK<|>MSI2_Q96DH6_168_VCEIHFHEINNK (UniProt Q96DH6+O43347)	0.163	0.236
MCM2_P49736_223_ISDMCK (UniProt P49736)	-0.124	-0.178
LRRC40_Q9H9A6_227_HLDCNSNLLETIPPELAGMESLELLYLRR (UniProt Q9H9A6)	-0.229	-0.459
LIMK1_P53667_84_YGESCHGCSEQITK (UniProt P53667)	0.0187	-0.262
MAGT1_Q9H0U3_87_QCVVCK (UniProt Q9H0U3)	-0.137	0.464
MTMR3_Q13615_473_CPVFLQWLDCVHQLQR (UniProt Q13615)	-0.0651	0.044
LENG8_Q96PV6_584_SLCMVK (UniProt Q96PV6)	-0.193	-1.09
MCEE_Q96PE7_166_DCGGVLVELEQA (UniProt Q96PE7)	-0.0643	0.17
LRPPRC_P42704_571_YCQEPR (UniProt P42704)	0.261	0.6
MRPL37_Q9BZE1_104_DQACYIFHHR (UniProt Q9BZE1)	0.0327	-0.253
MCCC2_Q9HCC0_267_AATGEEVSAEDLGGADLHCR (UniProt Q9HCC0)	-0.421	-1.1
LRRC47_Q8N1G4_367_LHEDLCEK (UniProt Q8N1G4)	-0.211	-0.0285

Target	probe-labelled cysteine peptide fold change (10 µM)	probe-labelled cysteine peptide fold change (50 µM)
MCM2_P49736_584_GVCLIDEFDK (UniProt P49736)	0.0289	0.142
MTMR10_Q9NXD2_70_LICSNFK (UniProt Q9NXD2)	-0.125	-0.103
MTHFD1_P11586_236_GEWIKPGAIVIDCGINYVPDDKKPNGR (UniProt P11586)	-0.116	-1.23
MAP1S_Q66K74_435+440_VLFPGCTPPACLLDGLVR (UniProt Q66K74)	-0.0708	-0.133
MAPK9_P45984_222_GCVIFQGTDHIDQWNK (UniProt P45984)	-0.0703	0.0724
LRPPRC_P42704_380_EDGPSVFGSFFLQHCVTMNTPVEK (UniProt P42704)	0.0471	0.322
METAP2_P50579_263_IIDCAFTVTFNPK (UniProt P50579)	0.171	0.0277
MSH6_P52701_687_SELALSALGGCVFYLK (UniProt P52701)	0.05	0.296
MCCC2_Q9HCC0_267_AATGEEVSAEDLGGADLHCRK (UniProt Q9HCC0)	-0.591	-1.49
MCU_Q8NE86_191_TLVQQLYTTLCIEQHQLNK (UniProt Q8NE86)	0.0411	-0.0406
MAZ_P56270_424_VHSQGPHHVCELCNK (UniProt P56270)	0.033	-0.236
MRI1_Q9BV20_168_VTVLTHCNTGALATAGYGTALGVIR (UniProt Q9BV20)	0.147	0.0771
LPP_Q93052_524_SLDGIPFTVDAGGLIHCIEDFHKK (UniProt Q93052)	-0.0384	-0.452
LRRFIP1_Q32MZ4_456_CMVEVPQELETSTGHSLEK (UniProt Q32MZ4)	-0.167	-0.23
MPC2_O95563_54_WGLVCAGLADMARPAEK (UniProt O95563)	-0.141	-1.31
LIMS1_P48059_281_AWCVNCFACSTCNTK (UniProt P48059)	0.00276	0.175
MAP2K6_P52564_216_TIDAGCK (UniProt P52564)	-0.048	0.239
MOB4_Q9Y3A3_134_HTLDGAACLLNSNK (UniProt Q9Y3A3)	-1.14	-3.77
MCM5_P33992_355_AIACLLFGGSRK (UniProt P33992)	-0.159	-0.759
MYCBP2_O75592_505_CLHACGISLFDLEK (UniProt O75592)	0.122	0.236
MBTD1_Q05BQ5_288_VSESMQYPFKPCMR (UniProt Q05BQ5)	0.00855	0.00392

Target	probe-labelled cysteine peptide fold change (10 µM)	probe-labelled cysteine peptide fold change (50 µM)
MARS_P56192_389_CEHCAR (UniProt P56192)	-0.00939	-0.304
MYCBP2_O75592_4318_QVFKEEEEAIKVDLHEGCGR (UniProt O75592)	-0.166	-0.439
MARS_P56192_309_QWNTLYLCGTDEYGTATETK (UniProt P56192)	-0.0161	0.0949
MRPS31_Q92665_356_HFMELVTCGLSK (UniProt Q92665)	0.0457	-0.112
LIMD1_Q9UGP4_401_LSPTSLVHPVMSTLPELSCK (UniProt Q9UGP4)	-0.0884	-0.436
MYBBP1A_Q9BQG0_338_HYGEHVCTAK (UniProt Q9BQG0)	0.0441	0.083
MSTO1_Q9BUK6_232_LHFYVEECDYLQGFQILCDLHDGFSGVGAK (UniProt Q9BUK6)	0.444	1.33
LIG3_P49916_929_KAADETLCQTK (UniProt P49916)	-0.152	-1.24
LIMS1_P48059_193_MGVPICGACR (UniProt P48059)	-0.104	-0.269
MSTO1_Q9BUK6_347_LCSSPVSMVHLADMLSFCGK (UniProt Q9BUK6)	0.0999	0.248
MRPS30_Q9NP92_393_NICWGTQSK (UniProt Q9NP92)	-0.226	-0.187
MMADHC_Q9H3L0_261_HLGFSVDDLGCCK (UniProt Q9H3L0)	-0.3	-1.27
MTR_Q99707_798_NIVGVVLGCNNFR (UniProt Q99707)	0.00546	-0.26
MAPK8_P45983_163_SDCTLK (UniProt P45983)	-0.283	-1.24
LRCH3_Q96II8_148_NQLSTLPVHLCNLPLK (UniProt Q96II8)	0.138	0.0632
LMAN1_P49257_230_NDYEFCAK (UniProt P49257)	0.239	0.703
MCRS1_Q96EZ8_84_CSGSEPSSSEK (UniProt Q96EZ8)	-0.0254	-0.104
MEFV_O15553_375_KSPGSLSPQPLPQCK (UniProt O15553)	-0.229	-1.2
LTA4H_P09960_8_PEIVDTCSLASPASVCR (UniProt P09960)	-0.129	-0.324
MICALL1_Q8N3F8_597_GSSGPQPAKPCSGATPTPLLLVGDR (UniProt Q8N3F8)	-0.17	-0.459
MCTS1_Q9ULC4_144_QHALCVGVMK (UniProt Q9ULC4)	0.104	-0.154
